# TcdB inh = inhibitors of Clostridioides difficile toxin B glycohydrolase; 350,000 compounds, 0.24% hits; inhibition, % at 9.99 µM; AID 652162; TcdB glycohydrolase enzymatic assay, plate reader; P18177; in the data active = inhibition above about 10%
# SARS 3CLpro inh = SARS-CoV 3CLpro protease inhibition | recombinant SARS-CoV 3CLpro, quenched FRET peptide cleavage | AID 1706 | 290,000 compounds, 0.14% hits | P0C6X7 | inhibition, % at 6 µM; in the data active = inhibition above about 12%
# BH1578 lux ind = inducers of Vibrio cholerae quorum light production without autoinducers. V. cholerae BH1578 lux reporter, luminescence, 6 h. activation, % at 18.7 µM. 350,000 compounds, 0.16% hits. AID 588436; in the data active = activation mostly above about 9.7%, no sharp cut-off
# CCHFV vOTU inh = CCHFV vOTU protease inhibition; Pep-AMC fluorescence; inhibition, % at 11.5 µM; 370,000 compounds, 0.55% hits; in the data active = inhibition above about 30%; note: 0% = vehicle wells with enzyme and 100% = no enzyme wells
# SSB-PriA inh = K. pneumoniae PriA-SSBct interaction inhibition; AlphaScreen SSBct-PriA binding, biotinylated peptide; inhibition, % at 33 µM; 430,000 compounds, 0.6% hits; AID 1272365; in the data active = inhibition mostly above about 37%, no sharp cut-off; inactive = mostly below about 20%;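 note: plate controls were negative control peptide for no effect and reference peptide for full effect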
# DUSP3 inh = blocks human VHR1 dual specificity phosphatase; P51452; recombinant VHR phosphatase, pNPP absorbance; inhibition, % at 13.3 µM; 290,000 compounds, 0.52% hits; in the data active = inhibition above about 50%
# Numbers without * were called inactive; i = inactive; x = not tested or not shown; ! = not active in a repeat. The list is not random: actives were taken first. Their share in the collection is about 1.3%.
SMILES,TcdB inh,SARS 3CLpro inh,BH1578 lux ind,CCHFV vOTU inh,SSB-PriA inh,DUSP3 inh
O=C(CC1CCCCC1)NCC1CCCO1 (stereo not drawn),x,-1,17*,-7,-24,14
CCn1ccnc1CNC(=O)c1cc(COc2ccc(OC)c3ccccc23)on1,x,x,x,x,68*,x
CC1(C)Cc2c(cnn2-c2ccc(F)cc2)C(NC(=O)CCC(F)(F)F)C1 (stereo not drawn),1,-4,-1,-5,-4,59*
O=C(O)c1ccc(Nc2nc(-c3cccnc3)cs2)cc1,2,-6,i,-2,-8,53*
CCC1CCCCN1CCCNC(=O)C1CCCN(S(=O)(=O)N2CC(C)CC(C)C2)C1 (stereo not drawn),3,-4,0,9,3,54*
COc1ccc(C(=O)C=CNNC(=O)c2ccc(Cl)cc2)cc1,0,-3,i,14,x,58*
CCOc1ccccc1NC(=O)CSc1nnc(-c2ccco2)n1Cc1ccco1,x,3,i,4,-3,15
S=c1[nH]nc(-c2ccccn2)n1/N=C/c1ccc(Cl)cc1,15*,7,0,-7,x,3
CC(C)Cc1nnc(NC(=O)CCC(=O)NCc2ccccc2Cl)s1,13*,1,-4,-4,-18,10
O=C(Nc1ccccc1Oc1cccnc1)C1CCCN(Cc2ccc(F)cc2)C1 (stereo not drawn),1,-3,i,-6,3,57*
CC(=O)c1sc(NC(=O)CS(=O)(=O)c2ccc(F)cc2)nc1C,-2,x,28*,9,-28,x
Cc1cc(C)c2sc(N(CCCN(C)C)C(=O)c3ccc(S(=O)(=O)N(C)C4CCCCC4)cc3)nc2c1,1,x,-1,15,40*!,x
COc1ccc(N2CC(C(=O)Nc3nnc(-c4ccnn4C)o3)CC2=O)cc1 (stereo not drawn),x,x,x,x,71*,x
CN(C)C(=O)C1CCNCC1,x,x,x,x,39*,x
COc1ccc(C)cc1NC(=O)CSc1ccc(-c2ccccn2)nn1,0,-2,0,8,52*,-4
Cc1ccc([C@H]2C(C(=O)O)=CC[C@@H](c3cccs3)N2S(=O)(=O)c2ccc(C)cc2)cc1,-4,x,i,15,-12,x
COc1ccc(N(C)c2nnc(-c3ccc(NC(=O)c4cc5ccccc5o4)cc3)s2)cc1,x,x,x,x,-7,x
CC(C)NC(=O)N1CC[C@@H]2[C@H]1c1cc(-c3ccc(F)cc3)ccc1N(C)[C@H]2CO,12*,x,x,x,x,x
CC(C)NC(=O)N1CC[C@@H]2[C@H]1c1cc(-c3ccccc3)ccc1N(C)[C@H]2CO,15*,x,x,x,x,x
O=C(Nc1nc(-c2ccccn2)cs1)c1cccc(C(=O)Nc2nc(-c3ccccn3)cs2)n1,x,x,x,x,2,x
COC(=O)c1ccccc1NC(=O)Cn1cccc(S(=O)(=O)N2CCOCC2)c1=O,x,x,x,x,-8,x
CCc1cc(=O)[nH]c(-n2nc(C)cc2NC(=O)COC)n1,x,x,x,x,39*,x
COc1ccc(OCc2nnc(SCC(=O)Nc3ccc(C)cc3)o2)cc1,1,3,0,1,-12,25
CCC1CCCCN1CCCNC(=O)C1CCCN(c2ncnc3c2nc2n3CCCCC2)C1 (stereo not drawn),0,-1,i,-4,-1,57*
CCc1ccc(S(=O)(=O)Nc2c(NC3CCCCC3)c3ccccc3oc2=O)cc1,x,1,0,x,0,57*
SMILES,TcdB inh,SARS 3CLpro inh,BH1578 lux ind,CCHFV vOTU inh,SSB-PriA inh,DUSP3 inh
Cc1cn2nc(C(=O)NCc3cc(F)ccc3F)cc2c(=O)[nH]1,x,x,x,x,2,x
O=C(NCC(O)c1ccc2c(c1)CCO2)Nc1ccc2c(c1)OCO2 (stereo not drawn),x,x,x,x,-7,x
NC(=O)NC(CC(=O)NCCCc1ccccc1)c1ccccc1Cl (stereo not drawn),1,0,1,-1,-5,-11
COc1ccc(-n2ncc3c2CC(C)(C)CC3NC(=O)CCCN2CCCC2=O)cc1 (stereo not drawn),0,-2,i,-9,3,57*
CC(=O)Nc1ccc(S(=O)(=O)NCC2CCC(C(=O)NC3CCCCCC3)CC2)cc1 (stereo not drawn),0,3,0,-6,2,-11
CCOC(=O)c1ccc(NC(=O)CSc2ncnc3c2nnn3Cc2ccccc2)cc1,x,x,x,x,-6,x
CSc1ccc(CC(=O)Nc2nnc(Cc3cccs3)o2)cc1,x,x,x,x,-5,x
Cc1cc(C)c2nc(N(CCCN(C)C)C(=O)c3ccc4c(c3)CCCC4)sc2c1,0,x,x,3,43*,x
Cc1cc(N2CCN(C)CC2)nc(SCC2COc3ccccc3O2)n1 (stereo not drawn),x,x,x,x,-5,x
O=[N+]([O-])c1ccc(C=NN=Cc2ccc([N+](=O)[O-])o2)o1,x,x,x,x,-3,x
Cc1cccc(S(=O)(=O)N2CN(Cc3ccco3)c3nc4ccccc4nc32)c1,x,-3,-1,-6,96*,-12
C[n+]1cn(/N=C/c2ccccc2)c2ccccc21,x,0,1,-6,x,54*
CCOC(=O)N1CCN=C1SCc1ccc(Cl)c(Cl)c1,12*,1,0,8,4,15
O=C(NCC1CCN(C(=O)c2cc3ccccc3o2)CC1)c1cc(Br)cs1,x,x,x,x,-5,x
CCc1ccc([C@@H]2CC=C(C(=O)O)CN2S(=O)(=O)c2ccc(C)cc2)cc1,1,x,-1,13,7,x
COC(=O)c1[nH]c2c(c1C)C(=O)CC(c1cc(OC)c(OC)c(OC)c1)C2 (stereo not drawn),0,-2,i,6,-5,52*
COc1ccc(S(=O)(=O)C(CNC(=O)Cc2ccc(F)cc2)c2cccs2)cc1 (stereo not drawn),x,x,x,x,-11,x
CC(C)(C)c1nc(CN)no1,x,x,x,x,15,x
COc1cc(OC)cc(C(=O)Nc2cc(-c3cn4nc(OC)ccc4n3)ccc2Cl)c1,x,x,x,x,-19,x
CCOc1ccc(C(=O)Nc2ccc3c(c2)N(CCC(C)C)C(=O)C(C)(C)CO3)cc1,x,x,x,x,23,x
CCN1/C(=C2\OC(=S)N(C)C2=O)Sc2ccccc21,x,-7,5,20,-16,18
CC1CCN(C2(O)C(=O)Nc3ccc(Br)cc32)CC1 (stereo not drawn),3,-2,0,3,10,16
O=C(COc1ccc(S(=O)(=O)NC2CCCCC2)cc1)NC1CCCCC1,x,4,0,7,4,-5
CCCc1sc(NN=Cc2ccccn2)nc1-c1ccc(F)cc1,x,x,x,x,41*,x
COc1cccc2cc(C(=O)NC[C@H]3CCCN3c3ccccc3)oc12,x,x,x,x,29*,x
SMILES,TcdB inh,SARS 3CLpro inh,BH1578 lux ind,CCHFV vOTU inh,SSB-PriA inh,DUSP3 inh
COc1coc(C(=O)Nc2nc(-c3ccccn3)cs2)cc1=O,x,x,x,x,87*,x
CC1CCN(C(=O)c2[nH]cnc2C(=O)N[C@@H](C)C(=O)OCc2ccccc2)CC1,0,x,6,-4,44*,15
O=C(CSc1cn(CCNC(=O)c2cccs2)c2ccccc12)Nc1nc2ccccc2s1,x,x,x,x,2,x
COc1ccc(NC(=O)c2c(-c3c(F)cccc3Cl)noc2C)cc1[N+](=O)[O-],x,x,x,x,66*,x
CCOC(=O)N=S(=O)(Oc1ccc([N+](=O)[O-])cc1)c1ccccc1[N+](=O)[O-] (stereo not drawn),x,x,x,x,13,x
CC(C)CN1C(=O)C(C)(C)COc2cc(NC(=O)c3ccc4c(c3)OCO4)ccc21,x,x,x,x,19,x
O=C(Nc1ccc(O)cc1)/C(=C/c1ccco1)NC(=O)c1ccccc1,18*,-4,-1,4,-5,15
